A3G deaminase: inhibitors of human APOBEC3G DNA deaminase; Q9HC16; recombinant A3G, ssDNA deamination FAM/TAMRA fluorescence; inhibition, % at 20 µM; hit rate 0.28% among 330,000; AID 493012;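 active = inhibition of at least 40% at 20 µM, with no more than 30% in the related APOBEC3A deaminase screen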;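 note: plate controls were DMSO wells with A3G for no effect and wells lacking A3G enzyme for full effect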
Target sequence (Q9HC16 whole entry, looked up): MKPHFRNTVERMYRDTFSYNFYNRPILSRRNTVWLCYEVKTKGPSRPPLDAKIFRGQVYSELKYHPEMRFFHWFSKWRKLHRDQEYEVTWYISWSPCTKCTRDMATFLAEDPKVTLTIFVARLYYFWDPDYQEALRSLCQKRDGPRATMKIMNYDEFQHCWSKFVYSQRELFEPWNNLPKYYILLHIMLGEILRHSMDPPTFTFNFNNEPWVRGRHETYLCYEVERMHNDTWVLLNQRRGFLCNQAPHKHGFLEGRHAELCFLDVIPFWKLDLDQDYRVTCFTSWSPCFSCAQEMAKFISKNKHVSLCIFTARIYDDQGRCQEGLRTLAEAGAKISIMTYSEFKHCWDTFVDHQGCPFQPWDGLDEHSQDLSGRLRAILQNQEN
PHOSPHO1 block: inhibitors of human PHOSPHO1 phosphatase; recombinant PHOSPHO1, absorbance phosphatase assay; inhibition, % at 13.3 µM; hit rate 1.1% among 290,000; AID 1565; in the data active = inhibition above about 60%
APOBEC3A inh: inhibitors of human APOBEC3A DNA deaminase; hit rate 0.41% among 330,000; recombinant A3A, FAM/TAMRA ssDNA deamination fluorescence; P31941; AID 493011; inhibition, % at 20 µM;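 active = at least 40% inhibition at 20 µM here, with at most 30% in a related deaminase screen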;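 note: plate controls were A3A with DMSO for no effect and wells lacking A3A enzyme for full effect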
Target sequence (P31941 whole entry, looked up): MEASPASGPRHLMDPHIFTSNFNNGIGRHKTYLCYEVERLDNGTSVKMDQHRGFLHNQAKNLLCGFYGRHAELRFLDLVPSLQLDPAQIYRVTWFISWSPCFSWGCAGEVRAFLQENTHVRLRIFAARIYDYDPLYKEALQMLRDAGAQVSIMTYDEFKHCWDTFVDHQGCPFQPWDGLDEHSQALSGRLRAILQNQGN
eIF4H inh: inhibitors of RNA binding by human eIF4H; hit rate 0.94% among 290,000; Q15056; inhibition, % at 35 µM; AID 2012; eIF4H fluorescence polarization binding assay;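 note: calls also rest on retests at 20 µM and on dose response follow-up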
MLLE-PAM2 inh: blocks PAM2 peptide binding to the PABP1 MLLE domain; P11940; GST-MLLE / FITC-PAM2 fluorescence polarization; inhibition, % at 20 µM; hit rate 0.36% among 360,000; AID 588489; in the data active = inhibition above about 35%, passing the limit was not always enough;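 note: plate controls were DMSO wells with GST-MLLE for no effect and wells lacking GST-MLLE protein for full effect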
PABP polyA inh: PABP-poly(A) binding inhibition; P11940; PABP-poly(A) RNA binding, fluorescence polarization; calls only at 35 µM; hit rate 1% among 290,000;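 note: calls also rest on retests at 20 µM and on dose response follow-up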
APOBEC3G confirm: confirmation of human APOBEC3G DNA deaminase inhibitors | hit rate 72% among 890 | recombinant A3G ssDNA deaminase, UDG/FAM-TAMRA fluorescence | inhibition, % at 20 µM | shares compounds with A3G deaminase;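 active = inhibition reaching a set limit in any replicate at 20 µM, the limit being 80% of the first screen's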
UDG ctr A3G: counter-screen for APOBEC3G inhibitors: E. coli UDG; shares compounds with A3G deaminase; UDG counterscreen, FAM/TAMRA oligo fluorescence; inhibition, % at 20 µM; 710 tested, under 10 active;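 active = compounds giving 40% or more inhibition at 20 µM in any one of the three replicates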;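 note: plate controls were DMSO wells with UDG and oligo for no effect and DMSO wells lacking both for full effect; inhibitors lower the FAM signal released by uracil excision and alkaline cleavage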
Starred values were filed as active, the others as inactive; i = inactive; ? = inconclusive; . = no result given; + = active, no number. Sampled rows, rich in hits. Any-hit rate of the full collection: about 2.6%. Unless noted, the rule behind the calls is not given here.

SMILES	A3G deaminase	PHOSPHO1 block	APOBEC3A inh	eIF4H inh	MLLE-PAM2 inh	PABP polyA inh	APOBEC3G confirm	UDG ctr A3G
O=C(CSc1ccc2c(c1)OCCO2)Nc1ncc(Cl)cc1Cl	-8	14	0	4	8	i	.	.
C/C(=N\N=C(/C)c1cccc(N)c1)c1cccc(N)c1	-6	.	-2	.	0	.	.	.
CC1(C)Cc2c(C#N)c(SCC(=O)O)nc(N3CCOCC3)c2CO1	61*	.	-3	.	-12	.	-9	-7
CC1CCC2(CC1)NC(=S)N(C(C)(C)C)N2 (centres undefined)	51*	-1	2	2	20	i	24*	-3
CCOC(=O)c1c(S(=O)(=O)N2CCCC(C)C2)c(C)n(C)c1C (centres undefined)	-1	27	-3	7	-6	i	.	.
Cn1c(=O)c2ccccc2n2c(=S)[nH]nc12	44*	-109	-7	-2	-30	i	70*	5
Cc1ccc(C(=O)NNC(=O)C2CCN(c3ncccn3)CC2)cc1	-1	47	5	-8	-12	i	.	.
S=c1[nH]nc(-c2ccco2)n1Cc1ccccc1	51*	79*	-1	-7	-3	i	73*	-3
CC(/C=N/n1c(-c2ccccn2)n[nH]c1=S)=C\c1ccccc1	51*	20	2	7	-85	i	37*	2
CCCC(=O)Nc1ccc(C(=O)N/N=C/c2ccc([N+](=O)[O-])o2)cc1	-7	-3	-4	75	-1	i	.	.
Cc1cccc(C(C)(C)C)c1OCCCCN1CCCC1	-5	25	-3	6	3	i	.	.
CC(C)Cn1c(Cc2ccccc2)n[nH]c1=S	29	-4	-4	1	-12	i	.	.
O=C(/C=C/[C@H]1O[C@@H](n2cnc3c(NC(=O)c4ccccc4)ncnc32)[C@H](O)[C@@H]1O)NCCCN1CCCC1=O	.	.	.	.	-10	.	.	.
CC(C)Cn1c(-c2ccncc2)n[nH]c1=S	11	-80	0	3	-25	i	.	.
COc1ccc([C@H]2CC(=O)C=C(c3ccc(OC)nc3)C2)cc1	-7	.	-1	.	-3	.	.	.
CCCCC(=O)Nc1sc(C(=O)N(CC)CC)c(C)c1C(=O)OC	68*	-18	2	-2	34	i	68*	2
C=CCn1c(-c2cccc(OC)c2)n[nH]c1=S	51*	11	0	2.5*	-20	+	13	.
c1ccc(CCc2nn3c(Cn4cnc5ccccc54)nnc3s2)cc1	49*	69*	0	-4	29	i	21*	-6
O=S(=O)(Cc1ccccc1)N=Nc1c(O)[nH]c2ccc(Br)cc12	51*	65*	-1	-10	22	i	68*	-3
CCOC(=O)c1c(NC(=O)COC(=O)c2ccc(NC(=O)CC#N)cc2)sc(C(=O)NC)c1C	2	.	0	.	-12	.	.	.
COc1ccc(CCNC(=O)CN2C(=O)NC3(CCCCC3C)C2=O)cc1 (centres undefined)	0	.	2	.	3	.	.	.
CCc1c(C)[nH]c2ccc(OC)cc2c1=S	44*	-43	-4	-8	22	i	8	-2
COc1cccc(CCNc2ccc(N3C(=O)CC(C)C3=O)cc2[N+](=O)[O-])c1 (centres undefined)	-1	8	1	-6	17	i	.	.
O=C1C=C(NCc2ccc(Cl)cc2)CC(c2ccco2)C1 (centres undefined)	2	9	6	.	-5	.	.	.
CC[C@]12CCCN3CCc4c(n(c5ccccc45)[C@](O)(C(=O)OC)C1)[C@@H]32	-7	.	-2	.	-17	.	.	.
SMILES	A3G deaminase	PHOSPHO1 block	APOBEC3A inh	eIF4H inh	MLLE-PAM2 inh	PABP polyA inh	APOBEC3G confirm	UDG ctr A3G
CCOC(=O)c1c(NC(=O)CSc2nnnn2-c2ccc(OC)cc2)sc(C)c1C	45*	87*	-1	1	43*	i	77*	-3
S=c1[nH]nc(-c2ccccc2)n1/N=C/c1ccc(Cl)cc1	.	-24	.	4	-81	i	.	.
CCOc1ccc(-n2cc(-c3ccccc3)c3c(=O)[nH]cnc32)cc1	-6	-32	-2	1	1	i	.	.
Cc1ccccc1-n1sc2cc(F)ccc2c1=O	75*	42	13	-16	29	i	81*	-3
Cc1cc(C)c2c(=O)n(CC(=O)Nc3ccc(Cl)cc3)sc2n1	82*	-107	-7	-4	-1	i	93*	0
COc1cccc(C2C(C(=O)c3sc(C)nc3C)=C(O)C(=O)N2CCN(C)C)c1OC (centres undefined)	.	0	.	6	.	i	.	.
S=c1[nH]nc(-c2ccccn2)n1/N=C/c1c(Cl)cccc1Cl	71*	-87	-1	-3	6	i	93*	0
Cc1cccc(NC(=S)Nc2ccccn2)c1	2	-17	1	7	23	i	.	.
CC(C)Cn1c(-c2ccco2)n[nH]c1=S	46*	80*	1	-2	-7	i	21	.
O=C(Nc1cccc(N2C(=O)C=CC2=O)c1)c1cccs1	55*	.	24	.	17	.	58*	.
O=C(NCc1cccc(C(F)(F)F)c1)c1ccc2nc([C@H]3C[C@H](O)[C@@H](CO)O3)[nH]c2c1	.	.	.	.	-3	.	.	.
O=[N+]([O-])c1ccc(Cl)cc1CNc1ccc(F)c(F)c1	30	-19	14	29	1	i	.	.
COCCCN1CC(=O)N2Cc3[nH]c4ccccc4c3C[C@H]2C1=O	-5	22	-1	3	-2	i	.	.
CC(C)(C)c1ccc(C(=O)NCC(=O)N2CCC3(CC2)NCCc2[nH]cnc23)cc1	-3	27	-1	2	-9	i	.	.
Cc1ccc(NC(=O)c2cc(-c3ccc(C)o3)nc3ccccc23)cc1	5	37	6	22	10	i	.	.
CCOC(=O)c1nn(C)c(=S)n(C)c1=O	.	.	.	.	17	.	.	.
CC(C)NS(=O)(=O)c1ccc(NC(=O)Cc2cccs2)cc1	-11	21	-2	-2	-2	i	.	.
CCOc1ccc(CN(C)c2nc(-c3cccnc3)nc3ccccc23)cc1OC	-6	27	-2	-5	6	i	.	.
CCOCCCn1c(-c2ccc(Cl)cc2)n[nH]c1=S	53*	99*	0	1	-15	i	62*	-3
O=C(/C=C/c1ccccc1)Nc1cccc(S(=O)(=O)Nc2ccccc2F)c1	71*	-16	6	3	32	i	60*	3
Nc1cc(S(=O)(=O)Nc2ccc(Cl)cc2)ccc1N1CCOCC1	46*	-3	2	4	25	i	17*	-4

Screening results deposited in PubChem by Sanford-Burnham Center for Chemical Genomics.
